The supplement of paper PMC9477273

Test system: DRIVER-selected RNA biosensor (aptazyme) pool
Assay: maximum fold change of ribozyme cleavage across biosensor pool versus no-compound control; higher = stronger biosensor response (ligand inhibits cleavage)
Details: 10 µM
Description: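 CleaveSeq: a pool of resynthesized hammerhead-ribozyme RNA biosensors (sTRSV scaffold with randomized loops, 1,730 sequences) was T7-transcribed at 37 °C for 15-30 min with a single compound at 10 µM. Cleaved and uncleaved products were counted by NGS, and fold change of cleavage was computed against the DMSO-only condition. The value is the maximum fold change of cleavage over all biosensors in the pool. About 255 compounds were tested individually.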

Structure (SMILES) | maximum fold change
CCCCOc1ccc(CNC2=NS(=O)(=O)C(c3ccc(C(C)C)cc3)=C2C)cc1 | 3.52
CC(C)CC(NC(=O)/C(=C/c1ccco1)NC(=O)c1ccc(Br)o1)C(=O)O (stereo not given) | 1.98
O=C(NC1(C(F)(F)F)N=C(c2ccccc2)N(C2CCCCC2)C1=O)c1ccco1 (stereo not given) | 2.01
Cc1ccc(-c2noc(CCC(=O)NCCN3CCOCC3)n2)cc1 | 3.61
O=c1cc(-c2ccccc2)[nH]c2nc(C(F)(F)F)nn12 | 3.78
COCCNCc1c(C(=O)O)c(C)n(Cc2ccccc2F)c1C | 2.4
Cc1ccc(-c2nc(CS(=O)(=O)CC(=O)NCCCN(C)Cc3ccccc3)c(C)o2)cc1 | 3.58
O=C(NCCCc1ccccc1)C1CCN(c2nnc(N3CCCC3=O)s2)CC1 | 3.05
COc1ccc(cc1C1=N/C(=CNc2ccccn2)/C(=O)O1)Cl | 6.85
CCOC(=O)c1c(C)c(-c2ccccc2)n(CC(=O)NCCN(C)C)c1C | 2.04
CC(=O)N1C(=N)S/C(=C/c2cc3ccc(C)cc3nc2O)C1=O | 7.51
COc1ccc(CCNC(=O)c2nnc(Cc3ccc(Cl)cc3Cl)o2)cc1OC | 2.09
Cc1ccc(CS(=O)Cc2ccc(C(=O)NC(C)C)o2)cc1 (stereo not given) | 1.84
Cc1nn2c(-c3ccco3)nnc2c2ccccc12 | 8.73
CCOC(=O)C1=C(C)NC(=S)NC1c1ccc(O)c(OC)c1 (stereo not given) | 3.37
Cc1ccc(OCC(=O)N(Cc2ccccc2F)C2CCS(=O)(=O)C2)cc1C (stereo not given) | 2.91
COc1cc(CNc2ncc(-c3ccccc3)n2C)cc(OC)c1OC | 1.75
CCc1ccc(C2c3c(-c4ccccc4O)n[nH]c3C(=O)N2CC2CCCO2)cc1 (stereo not given) | 1.83
Cc1ccc(C)c(Cn2c(C)c(CNCCCN3CCCC3=O)c(C(=O)O)c2C)c1 | 2.12
O=C(c1ccc(CS(=O)c2cccc(Cl)c2)o1)N1CCN(C2CCCCC2)CC1 (stereo not given) | 2.71

Structure (SMILES) | maximum fold change
O=C(Cn1ncn2nc(-c3cccs3)cc2c1=O)N1CCN(c2ccccn2)CC1 | 3.03
CC(=Cc1ccccc1)/C=C1N=C(/C=C/c2ccccc2)OC/1=O | 2.27
COCCNC(=O)/C(C#N)=C/c1c(Oc2ccccc2Cl)nc2ccccn2c1=O | 2.74
CCCOc1ccc(C2c3c(oc4ccccc4c3=O)C(=O)N2c2nccs2)cc1 (stereo not given) | 8.73
COc1cccc(-c2cc(C(=O)NC3CCCc4ccccc43)[nH]n2)c1 (stereo not given) | 1.96
Cc1ccc2nc(/C(C#N)=C\c3ccc[nH]3)[nH]c2c1 | 4.98
O=C1Nc2cc(C(=O)N3CCN(c4ccco4)CC3)ccc2N/C1=C\C(=O)c1ccc(Cl)cc1 | 5.38
N#C/C(=Cc1c(Oc2ccccc2Cl)nc2n(c1=O)cccc2)/c1nc2c([nH]1)cccc2 | 7.4
CCOC(=O)c1cnc2c(OC)cccc2c1NCCCN(CC)CC | 6.68
CCN1CCN(C(=O)c2cc(C)nn2-c2ccccc2)CC1 | 2.67
OCCCN/C=C/1C(=O)CC(CC1=O)c1ccc(cc1)OC (stereo not given) | 1.74
N#C/C(=Cc1c(Oc2ccc(cc2)Br)nc2n(c1=O)cccc2)/C(=O)N1CCOCC1 | 4.23
Cc1c(C(=O)NCc2ccccc2Cl)oc2c1-c1[nH]ncc1CC2 | 2.79
Cc1ccc(-c2noc(CCC(=O)NCc3ccc(F)cc3Cl)n2)cc1 | 3.35
CCOc1cc(CNc2ncc(-c3ccc(Br)cc3)n2C)ccc1O | 2.06
CCOC(=O)c1cnc2c(C)c(Cl)ccc2c1NCCCN1CCOCC1 | 12.1
O=c1c2cccnc2n(Cc2ccc(Cl)cc2)c(=O)n1CCc1ccccc1 | 2.13
COc1ccc(cc1)C1=N/C(=Cc2cc(OC)ccc2OC)/C(=O)O1 | 1.9
Cc1cc(C)c2c(-n3cccc3)c(C(=O)NCc3ccc4c(c3)OCO4)sc2n1 | 5.23
Cc1ccccc1-c1nnc(SCC(=O)N2CCC(C)CC2)o1 | 1.91
